In all, about 68,000 sequences were measured (“fluorescence intensity (a.u.)”: median about 9,100, highest 2% from about 16,000 on). This excerpt belongs to a sample that is enriched for the highest values.
Target: OsWRKY34 (Oryza sativa, UniProt Q0JBA9 1-250)
Experiment: protein-binding microarray (RPBM); PBS, 2% BSA, 51.3 ng/ul salmon testes DNA, 50 uM zinc acetate, 200 nM TF, 25 C, 1 h; high values mean tight binding
Details: protein: recombinant; tags: N-terminal polyhistidine and DsRed monomer fusion (pET32a); label: CyDye5-dUTP incorporated in the synthesized complementary strand; 3' TTTTT single-stranded linker to array surface; dsDNA, one strand shown
Method in brief: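 The binding signal is fluorescence intensity per array feature (arbitrary units). Readings came from an Axon 4000B scanner after a washed, 2% BSA-blocked, double-stranded custom Agilent array had been incubated for 1 h at 25 °C with 200 nM protein and 50 µM zinc acetate. The protein was a Ni–NTA-purified transcription factor fused N-terminally to polyhistidine and DsRed, expressed in E. coli BL21-CodonPlus.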

OsWRKY34, sequence (Q0JBA9 entry or part of it): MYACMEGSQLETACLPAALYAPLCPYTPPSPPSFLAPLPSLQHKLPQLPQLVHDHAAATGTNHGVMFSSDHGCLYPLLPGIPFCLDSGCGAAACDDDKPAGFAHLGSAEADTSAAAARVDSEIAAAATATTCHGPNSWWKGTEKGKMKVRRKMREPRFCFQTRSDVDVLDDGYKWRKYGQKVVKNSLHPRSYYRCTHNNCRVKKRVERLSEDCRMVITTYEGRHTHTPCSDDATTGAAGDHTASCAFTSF

Row | Sequence | binding signal
1 | ACTTTTTTTGGTGACTATGTGTTTCCCTGTGGTGGGCTTCCGGAGTCACCTAGTGCAG | 12000 fluorescence intensity (a.u.)
2 | GACCTACGTCACCACCTTGCATGTCCCACGCGGAGCTCCACGGAGTCACCTAGTGCAG | 9230 fluorescence intensity (a.u.)
3 | CTTGCTGTTACGCACCACATTGATTTACTTTCTTTTTCTTCGGAGTCACCTAGTGCAG | 11600 fluorescence intensity (a.u.)
4 | GTCTTTTGGTGGGTGGGAAATCACTTCCATTTCCCATTAGCGGAGTCACCTAGTGCAG | 11300 fluorescence intensity (a.u.)
5 | GCTATCTCCATCGTCTCTTTCCTTGACCACAGCGGCAATGCGGAGTCACCTAGTGCAG | 9860 fluorescence intensity (a.u.)
6 | TGTAGTAATTGGGTATCTTCATCATTTGTCCTAAAAAAGTCGGAGTCACCTAGTGCAG | 8080 fluorescence intensity (a.u.)
7 | CCCATCAACCGCCAAAGACTTCCCGCGCGCGTCTACATATCGGAGTCACCTAGTGCAG | 8450 fluorescence intensity (a.u.)
8 | TTTGTGTAACCGATATGTGGGCCCCACATATTTTATTATTCGGAGTCACCTAGTGCAG | 9030 fluorescence intensity (a.u.)
9 | TCGTTGATTTTTGACATGATGTTTGACCATTCTTATTATTCGGAGTCACCTAGTGCAG | 9750 fluorescence intensity (a.u.)
10 | CCCTATCGAACGACCACCGAAACCATCATCATTCATCACCCGGAGTCACCTAGTGCAG | 9470 fluorescence intensity (a.u.)
11 | CGCCGTTGACTTTTTTAAAAATGTTTGACCGTTCCTCTTACGGAGTCACCTAGTGCAG | 20900 fluorescence intensity (a.u.)
12 | ATGTTGTTTGTTATGATGCTGTTCTTTTGTTGTTGTTTACCGGAGTCACCTAGTGCAG | 11700 fluorescence intensity (a.u.)
13 | AATTCAAATTCATACTGTTCAAACAAAGTCATATAGAAAACGGAGTCACCTAGTGCAG | 28600 fluorescence intensity (a.u.)
14 | CATTCTTGTCTGTAGCTTATTTGTTCGTGTTCATTAGTTTCGGAGTCACCTAGTGCAG | 13500 fluorescence intensity (a.u.)
15 | TTCACACCGTCGTATTTGCCACTTTACTGACGCTCGAAGCCGGAGTCACCTAGTGCAG | 8060 fluorescence intensity (a.u.)
16 | CTTTTCTAGCCGTTCACTTTTTTTTACCACAGTAGTTTTTCGGAGTCACCTAGTGCAG | 16600 fluorescence intensity (a.u.)
17 | AAGGACCCGTTCTATCTGGTTTTGCGGTTGAAGGATAGAACGGAGTCACCTAGTGCAG | 28000 fluorescence intensity (a.u.)
18 | GGCGAGCGCGTCGTGGAGGGCGGGGAGGGAGTCGGGCTGGCGGAGTCACCTAGTGCAG | 14400 fluorescence intensity (a.u.)
19 | TCTCTTCGCTCTGCCCACTTGCTAAACCATACCGGCGATACGGAGTCACCTAGTGCAG | 9960 fluorescence intensity (a.u.)

Row | Sequence | binding signal
20 | CTAGATTCGTTTTTTATGGGGTGGAGGGAGTACATGCCTTCGGAGTCACCTAGTGCAG | 12800 fluorescence intensity (a.u.)
21 | CCTTTTTGTTGGTCTCTGTTCTTGGGTTGGGTTTTCAGTCCGGAGTCACCTAGTGCAG | 20800 fluorescence intensity (a.u.)
22 | ATCTTTTTACCCAATTCTTGATCACTCTTCTTGGTCGTTCCGGAGTCACCTAGTGCAG | 8060 fluorescence intensity (a.u.)
23 | GGAGGATGCGGGTGGTGGTGGAGGAGGAGGAGGCCGAGGTCGGAGTCACCTAGTGCAG | 12400 fluorescence intensity (a.u.)
24 | TGCTTCTTGGACATCGCATCATATTTAAGCATGTTTTCCTCGGAGTCACCTAGTGCAG | 10500 fluorescence intensity (a.u.)
25 | CTTCTAAACATAGCTTCCACAATCGTCTCCGGGCCCTTCTCGGAGTCACCTAGTGCAG | 8320 fluorescence intensity (a.u.)
26 | GCCTGCTATTGTACCTGCTTTAATATAGCCAACCTACTATCGGAGTCACCTAGTGCAG | 8330 fluorescence intensity (a.u.)
27 | TGTATGTGTGGTGTGTGTTCATGTGCATCCTGAATTTTACCGGAGTCACCTAGTGCAG | 14200 fluorescence intensity (a.u.)
28 | TTTTTCGTTTCCTTTCCGTGTTCTTTTTTTTTTCTTCCATCGGAGTCACCTAGTGCAG | 10100 fluorescence intensity (a.u.)
29 | TCCCCGCGGGCATGCCCGTTGCTGCGGGCGCAGCTCAATTCGGAGTCACCTAGTGCAG | 8280 fluorescence intensity (a.u.)
30 | ATTGCATCGCCCATTTCGCTCATGGATCAGTAGGTAGCCACGGAGTCACCTAGTGCAG | 8190 fluorescence intensity (a.u.)
31 | TGCGGATGGGATGGAGAGCGCAGGAGGGGTGGGTTGTTGTCGGAGTCACCTAGTGCAG | 10800 fluorescence intensity (a.u.)
32 | GGGCTTGCGATCGTGTTGTGTTGGGTTGGGTCTTGGGTTTCGGAGTCACCTAGTGCAG | 29400 fluorescence intensity (a.u.)
33 | CTTGTCTCTCTTTCTCTTTCTCTCTCTCTCACCTGTTATTCGGAGTCACCTAGTGCAG | 9740 fluorescence intensity (a.u.)
34 | ACCCCGTTCAACGCTCGCTTATATATATTCCCCTCTCGCACGGAGTCACCTAGTGCAG | 8640 fluorescence intensity (a.u.)
35 | GCAGTCGGTTCGCGTTTGTTTTTTTTCTTTCTTTCTTTTTCGGAGTCACCTAGTGCAG | 18400 fluorescence intensity (a.u.)
36 | ACTCCTCTGCATGCTTTTTTTTTCCCTTCAGTTTCAGTTGCGGAGTCACCTAGTGCAG | 11200 fluorescence intensity (a.u.)
37 | TGCGAGTTCGTCGCCGCCTCCGCCGATCTCCATCAGGCGACGGAGTCACCTAGTGCAG | 9610 fluorescence intensity (a.u.)
38 | GATCCTATCATTTTCAACGATGTTAAATCGTCACAGGCTTCGGAGTCACCTAGTGCAG | 8310 fluorescence intensity (a.u.)

Row | Sequence | binding signal
39 | TATTTCGATTTGATGGCTTCCTGTTGCTTTTCCTGTTAATCGGAGTCACCTAGTGCAG | 14000 fluorescence intensity (a.u.)
40 | CTGAACTCTCTCTCGCTCTCCGGCTCTCTGTATTCCTTCACGGAGTCACCTAGTGCAG | 19800 fluorescence intensity (a.u.)
41 | AACGGTTGCAGCTCTAATTGAGGGCTTTGTTTAGTTCATGCGGAGTCACCTAGTGCAG | 8640 fluorescence intensity (a.u.)
42 | TCATTGACTTTTCGATCAACGTTTGACCATTTGTTTTATTCGGAGTCACCTAGTGCAG | 16700 fluorescence intensity (a.u.)
43 | CTGATCGAATACTCTAGCATTGCGATCTTTCCAAATTTGCCGGAGTCACCTAGTGCAG | 8510 fluorescence intensity (a.u.)
44 | TTTTCAGCGTGTGCATCACATGGTCCGTATCTTTAATACTCGGAGTCACCTAGTGCAG | 8520 fluorescence intensity (a.u.)
45 | CTCTCTCATCTGATTCTTGCGTTTTTCCTGTGGTCCAATCCGGAGTCACCTAGTGCAG | 12000 fluorescence intensity (a.u.)
46 | CCATCGCCATTGACACGGACACCTTACCTGTCACAAAGAACGGAGTCACCTAGTGCAG | 8160 fluorescence intensity (a.u.)
47 | TCGTTGGTGGGTAGGTGGTGGAGATGGTGGTGGCGGCGGGCGGAGTCACCTAGTGCAG | 15600 fluorescence intensity (a.u.)
48 | ATTCCTATATTTTTCCTATGTTTTGTAATCCTCTGTTTTACGGAGTCACCTAGTGCAG | 12600 fluorescence intensity (a.u.)
49 | TCATCTCCATCTTTTTATTTACACGCACACTTCTCAAACTCGGAGTCACCTAGTGCAG | 11100 fluorescence intensity (a.u.)
50 | ACACTTGGCATTAATCTAATTTAACTTTTTTTTCTTTATCCGGAGTCACCTAGTGCAG | 8440 fluorescence intensity (a.u.)
51 | AGTTGTGGAGCTGTCTAAACCCATCTCTACTTCTCTACTTCGGAGTCACCTAGTGCAG | 8200 fluorescence intensity (a.u.)
52 | GCTGTTGACTTTCGACCTACGTTTGACCATTCGTTTTATTCGGAGTCACCTAGTGCAG | 20600 fluorescence intensity (a.u.)
53 | TAGAGTGGTTGGTTGGGTACTTGGGTTGGGTTGGGTGGTCCGGAGTCACCTAGTGCAG | 24300 fluorescence intensity (a.u.)
54 | TCGTTTGGTTGGCGGGAGTTTTAAGAGGGATTAGGAGTTTCGGAGTCACCTAGTGCAG | 9020 fluorescence intensity (a.u.)
55 | AAGGTCGTTGACTTTTTATTCGTCCTCGTCTAATTTCTCCCGGAGTCACCTAGTGCAG | 33600 fluorescence intensity (a.u.)
56 | GAAAGATTTTCACCGTTTGGGTAGGTTGGGGATGGGATGACGGAGTCACCTAGTGCAG | 11400 fluorescence intensity (a.u.)

— paper PMC7819943, “Rice protein-binding microarrays: a tool to detect cis-acting elements near promoter regions in rice”
